According to PubChem BioAssay AID977624 (Broad Institute, 2014):
Out of some 1,800 compounds screened, fewer than 10 were called active. About 44% were inconclusive and are not listed.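 How the source made its calls: active means compound lowering the normal-ribosome reporter at least twice as much as the humanized-ribosome reporter, growth loss under a set limit; inconclusive means no clear call, values can overlap the other calls; inactive means the rest.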 A selection follows.

assay: growth inhibition of wild-type GFP E. coli, dose response, h34 mutant RFP, cherry-pick (AID 977624); conditions: E. coli wild-type GFP strain growth, fluorescence, 24 h; series mostly up to 50 µM; activity change, negative = inhibition: at the top concentration

Activity change, negative = inhibition, inactive:
COc1cccc(NC(=O)c2ccc(C(=O)c3ccccc3)o2)c1 -3.61
COc1ccc(C(=O)C2CCCN(C(=O)c3noc4c3CCCC4)C2)cc1F (stereo not drawn) 9.37
COc1ccc(C(=O)N(c2ccccc2)c2nccc3ccccc23)cc1OC 6.84
COc1ccc(C2CC(=O)CCN2S(=O)(=O)c2ccc(C)cc2)cc1 (stereo not drawn) -6.06
O=C(NCc1ccc(S(=O)(=O)Nc2ccccc2Cl)s1)c1ccccc1 3.75
Cc1ccc(C)c(-c2[nH]ncc2CN2CCCC(CO)(Cc3ccccc3C)C2)c1 (stereo not drawn) 0.321
Cc1nn(-c2cccc(Cl)c2)nc1C(=O)O -8.21
CC1CCN(c2ccc3nnc(CCC(=O)Nc4cccc(F)c4)n3n2)CC1 -8.21
O=C1c2ccccc2NC(c2ccc(-c3cccc([N+](=O)[O-])c3)o2)N1O (stereo not drawn) -11.5
COc1ccc(OC)c(-c2csc(NC(=O)C3COc4ccccc4O3)n2)c1 (stereo not drawn) -3.69
COc1ccc(-n2nc3cc(N)c(Br)cc3n2)cc1 -3.96
CN1C(=O)c2cc(NC(=O)c3cccc(F)c3)ccc2OC[C@H]2O[C@@H](CC(=O)N3CCc4ccccc4C3)CC[C@@H]21 -5.65
Brc1cc2c(cc1Br)OCCOCCOCCO2 3.87
COC(=O)CC#C[C@H](C)[C@@H](NS(=O)(=O)c1ccc([N+](=O)[O-])cc1)C(C)(C)C 14.2
Cc1cc(C(=O)NCCC2=CCCCC2)ccc1[N+](=O)[O-] -3.82
CN(C)S(=O)(=O)c1ccc(Cl)c(C(=O)OCC(=O)NC(=O)c2cccn2C)c1 7.26
COC(=O)c1cc(S(=O)(=O)NCc2ccc3c(c2)OCO3)cn1C 0.059
Cc1ccc(-c2cc(-c3ccc(C)cc3)[n+](-c3ccc(C(=O)[O-])cc3)c(-c3ccc(C)cc3)c2)cc1 11
CC(=O)Nc1ccc(NS(=O)(=O)c2ccc(Cl)s2)cc1 2.3
CN(c1ccc(C(=O)NCc2cccs2)cc1)S(=O)(=O)c1ccccc1 -3
CCn1nc(C(=O)OCc2cccc(S(=O)(=O)N(C)C)c2)c2ccccc2c1=O 3.66
COc1cccc(NC(=O)CSc2nc3c(sc4ccccc43)c(=O)n2CCN(C)C)c1 10.7
O=C(CC1C(=O)NCCN1CC1CCCCC1)NCc1ccc(F)cc1F (stereo not drawn) 5.47
CC(=O)N1CCN(c2nc(-c3cccs3)nc3ccccc23)CC1 -6.03
COc1ccc(NC(=O)c2sccc2-n2cccc2)cc1 7.88
O=C(Cc1ccc(NC(=O)C2CCCN(C(=O)CCc3ccccc3)C2)cc1)Nc1cccc(C(=O)N2CCCC2)c1 (stereo not drawn) 2.02
COc1ccc(Nc2nc(NCCO)nc(N3CCCC3)n2)cc1 -2.08
CC(C)[C@H](NC(=O)c1ccc([N+](=O)[O-])cc1Cl)C(=O)N1CCN(C/C=C/c2ccccc2)CC1 -11.6
COc1ccccc1NC(=O)CN1CCSc2ccccc21 -10.7
O=C(NCc1ccccc1Cl)[C@H]1CCCN1C(=O)[C@H]1CCCN1C(=O)c1cccc2ccccc12 0.914
CC1(C(=O)Nc2ccc3c(c2)OCCO3)CSCC(=O)N1CCOc1ccccc1 (stereo not drawn) 6.15
O=S(=O)(c1cnc(Cl)c(Cl)c1)N1CCCc2ccccc21 2.93
CCOC(=O)C1(CCCc2ccccc2)CCN(C(=O)CCn2cncn2)CC1 11.3
